What all share (assay): NCI-60 one-dose screen, 48 h (100 = growth as untreated, 0 = no growth, -100 = all killed)
Test [1] has as its system CCRF-CEM leukemia.
The test system of test [2] is OVCAR-3 ovarian.
In test [3] the test system is SK-MEL-2 melanoma. The note with it: 10 µM unless noted.
The subject of test [4] is EKVX NSCLC. To be noted: 10 µM unless noted.
Test [5] relates to SN12C renal. To be noted: 10 µM unless noted.
Test [6] concerns UO-31 renal. The note with it: 10 µM unless noted.
Test [7] relates to TK-10 renal. To be noted: 10 µM unless noted.
Test [8] relates to ACHN renal. To be noted: 10 µM unless noted.
Test [9] has as its system CAKI-1 renal. The note with it: 10 µM unless noted.
Test [10] has as its system A498 renal. The note with it: 10 µM unless noted.
The subject of test [11] is MOLT-4 leukemia. The note with it: 10 µM unless noted.
Test [12] relates to SR leukemia. The note with it: 10 µM unless noted.
Test [13] relates to RPMI-8226 leukemia. To be noted: 10 µM unless noted.
For test [14], the system named is OVCAR-8 ovarian. The note with it: 10 µM unless noted.
The subject of test [15] is OVCAR-5 ovarian. The note with it: 10 µM unless noted.
The subject of test [16] is OVCAR-4 ovarian. To be noted: 10 µM unless noted.
Test [17] relates to SK-OV-3 ovarian. To be noted: 10 µM unless noted.
The test system of test [18] is IGROV1 ovarian. To be noted: 10 µM unless noted.
Test [19] relates to HS 578T breast. To be noted: 10 µM unless noted.
Test [20] relates to NCI/ADR-RES ovarian. The note with it: 10 µM unless noted.

This is part of a sample that, as a whole, favours compounds with a hit. Of some 83,000 tested, about 20% had one in any assay.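 Growth was measured after 48 h exposure to one concentration of compound in 96-well plates. Values under 10 count as active.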 A number with no mark means an inactive call. Activity calls are given as the source filed them.

As to `CC/C(=C(/c1ccc(O)cc1)c1ccc(OCCN(C)C(=O)COCCOCCNC(=O)Cc2ccc3c(c2)CN([C@@H]2CCC(=O)NC2=O)C3=O)cc1)c1ccccc1`, the growth in test [1] (1 µM) was -11% (active); in [1] (10 µM), 16.7%.

As for `CC/C(=C(\c1ccc(O)cc1)c1ccc(OCCN(C)C(=O)COCCNC(=O)Cc2ccc3c(c2)CN([C@@H]2CCC(=O)NC2=O)C3=O)cc1)c1ccccc1`, the results for the growth in test [1] (1 µM) and in test [1] (10 µM) were -2.66% (active) and -7.62% (active), respectively.

`CC/C(=C(/c1ccc(O)cc1)c1ccc(OCCN(C)C(=O)COCCOCCNC(=O)c2ccc3c(c2)CN([C@@H]2CCC(=O)NC2=O)C3=O)cc1)c1ccccc1`: the growth in test [2] (1 µM) was 99.1%; in [2] (10 µM) it was 95.8%.

In the case of `CC/C(=C(/c1ccc(O)cc1)c1ccc(OCCN(C)C(=O)CCOCCNC(=O)Cc2ccc3c(c2)CN([C@@H]2CCC(=O)NC2=O)C3=O)cc1)c1ccccc1`, the growth in [2] (1 µM) is 102%; in [2] (10 µM) it was 68.4%.

As to `CCCCCCCCCc1ccc(C(=O)Nc2cc(C)ccc2C(=O)OC)cc1`, the growth in test [3] is 111%; in [4] it was 109%; in test [5] it was 101%; in [6], 98.4%; in [7], 121%; in test [8], 109%. For the same compound, the growth is 98.8% in [9]; 128% in test [10]; 87.9% in test [1] (10 µM unless noted); 97.5% in [11]; 90.1% in test [12]; 81.6% in test [13]. Besides, the growth is 110% in test [14]; 111% in test [15]; 94.5% in test [16]; 107% in [17]; 118% in test [18]; 124% in [2] (10 µM unless noted). For the same compound, the growth in [19] was 106%; in test [20] it was 109%.

As for `COc1ccc(C(=O)NNC(=O)CSc2nc3sc4c(c3c(=O)n2-c2ccc(Cl)cc2)CCCC4)cc1`, the growth was 92.2% in test [3]; 55.1% in [4]; 29.5% in test [5]; 65.1% in test [6]; 143% in test [7]; 85.7% in [8]. The growth is 74% in [9]; 124% in test [10]; 70.4% in test [1] (10 µM unless noted); 63.7% in [11]; 48.2% in test [12]; 79% in test [13]. Further, the growth in test [14] is 24.3%; in test [15] it was 78.9%; in [16], 78.6%; in [17], 70.4%; in [18], 89.2%; in test [2] (10 µM unless noted), 106%. Also, the growth in test [19] was 60.4%; in test [20], 56.9%.

For the compound `COc1ccc(NC(=O)CSc2nnc(-c3ccc(-c4nc5ccccc5[nH]4)cc3)o2)cc1`, the growth in [3] is 61.8%; in test [4], 53.2%; in [5], 31%; in test [6], 97.7%; in test [7] it was 96.8%; in [8] it was 35.4%. Further, the growth in test [9] was 41.5%; in test [10] it was 147%; in test [1] (10 µM unless noted), 50.7%; in test [11], 35.9%; in test [12], 35.3%; in test [13], 18.4%. In addition, the growth is -24.6% (active) in test [14]; 55.4% in [15]; 38.3% in test [16]; 98.2% in test [17]; 35.6% in test [18]; 41.4% in test [2] (10 µM unless noted). Besides, the figures for the growth in test [19] and in test [20] were 45% and 50.1%, respectively.

Take `C[C@@H]1CN(c2ccc3ncc(C#Cc4cncc(C(=O)Nc5ccc(CN6CCN(C)CC6)c(C(F)(F)F)c5)c4)n3n2)C[C@@H](C)O1`: the growth in [3] is -88.4% (active); in test [4], -96% (active); in test [5], -66.5% (active); in test [6], -99.3% (active); in test [7] it was -98% (active); in test [8] it was -95.3% (active). Moreover, the growth is -95.3% (active) in test [9]; -99% (active) in [10]; -36% (active) in test [1] (10 µM unless noted); 4.86% (active) in test [11]; -27.6% (active) in test [12]; -65% (active) in test [13]. The growth in [14] was -71.8% (active); in test [15], -54.2% (active); in test [16], -61.5% (active); in test [17] it was -80.1% (active); in test [18], -56.3% (active); in [2] (10 µM unless noted), -60.6% (active). Also, the growth in [19] is -49.2% (active); in test [20], -85.1% (active).

Consider `O=C(N/N=C/c1occc1Br)c1[nH]c2ccc(Br)cc2c1-c1ccccc1`, for which the growth in test [3] is -88.8% (active); in [4], -94.1% (active); in test [5], -83.8% (active); in test [6], -87.1% (active); in test [7], -76.5% (active); in test [8], -100% (active). In addition, the growth in test [9] is -91.5% (active); in test [10], -89.6% (active); in test [1] (10 µM unless noted), 4.68% (active); in [11] it was -15.2% (active); in test [12] it was -9.6% (active); in test [13] it was -4.48% (active). The growth in test [14] is -51.7% (active); in test [15], -99.8% (active); in [16], -87% (active); in test [17], -85.3% (active); in [18] it was -92.8% (active); in [2] (10 µM unless noted) it was -73.7% (active). Moreover, the growth is -28.4% (active) in [19] and -53.5% (active) in test [20].

As to `COc1c(F)ccc(C(=O)Nc2ccc3nc(NC(=O)C4CCCN(S(=O)(=O)c5ccc(C(C)(C)C)cc5)C4)sc3c2)c1F` (stereo not drawn), the growth was 71.3% in test [3]; 59% in test [4]; 57% in test [5]; 44.3% in test [6]; 93.6% in test [7]; 63.4% in test [8]. The growth in test [9] was 69.3%; in test [10] it was 84.7%; in [1] (10 µM unless noted), 57.9%; in [11], 29.7%; in test [12], 17.3%; in test [13] it was 44.3%. Also, the growth in test [14] was 84.9%; in [15] it was 81.3%; in test [16], 54%; in [17], 80.8%; in test [18], 55.5%; in test [2] (10 µM unless noted), 83.9%. The results for the growth in test [19] and in test [20] were 58.2% and 67.6%, respectively.

With `O=C(N=Nc1c(O)[nH]c2ccc(Br)cc12)c1ccc2nc(-c3ccc(Cl)cc3)[nH]c2c1`, the growth in [3] was 2.45% (active); in test [4], -14.1% (active); in [5], -50.8% (active); in test [6], 73.2%; in test [7] it was 54.3%; in test [8], 50.5%. For the same compound, the growth is 68.1% in [9]; 115% in test [10]; 7.74% (active) in test [1] (10 µM unless noted); -0.379% (active) in test [11]; 15.1% in test [12]; 58.6% in test [13]. In addition, the growth in test [14] is -25.9% (active); in test [15] it was 10.6%; in test [16] it was -28% (active); in [17], 24.3%; in test [18], -49.4% (active); in test [2] (10 µM unless noted), -4.77% (active). For the same compound, the growth in [19] was -1.71% (active); in test [20], 92.4%.

The values are drawn from PubChem BioAssay (NCI).
